According to PubChem BioAssay AID1159580 (chemical genetic matrix, 2015):
Several values for one entry are separate records, joined by “and”; a condition that tells them apart may be missing. Equal entries are not always repeated. The whole screen tested about 5,500 compounds, of which about 2,000 (36%) were called active. Not shown: some 18% with an inconclusive outcome. No stated cut-off is given here; in the data, active means normalized growth mostly below about 0.91 (no sharp cut-off); inconclusive means no clear call, values can overlap the other calls; inactive means mostly above about 0.92. The list shows a part of the results.

Experiment: chemical genetic growth profiling, strain panel (AID 1159580);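 further: tested at 20 µM; growth read once vehicle control cultures reached saturation at 30 °C; 1 = growth at the plate median or of vehicle wells; lower values mean less growth of the strain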
Conditions: growth OD

Measured: normalized growth

CC[C@H]1CN2CCC1C[C@@H]2[C@@H](O)c1ccnc2ccc(OC)cc12 (some centres not stated)
inactive: S. cerevisiae deletion strains, locus YAL013W, strain DEP1, active compounds read low 0.997 | S. cerevisiae deletion strains, locus YBR021W, strain FUR4, active compounds read low 0.996 | S. cerevisiae deletion strains, locus YBR229C, strain ROT2, active compounds read low 0.992 | S. cerevisiae deletion strains, locus YCL029C, strain bik1, active compounds read low 1.01 | S. cerevisiae deletion strains, locus YDL035C, strain GPR1, active compounds read low 0.995 | S. cerevisiae deletion strains, locus YDL074C, strain BRE1, active compounds read low 1.01 | S. cerevisiae deletion strains, locus YDL101C, strain DUN1, active compounds read low 0.995 | S. cerevisiae deletion strains, locus YDL134C, strain PPH21, active compounds read low 1.01 | S. cerevisiae deletion strains, locus YDL185W, strain tfp1, active compounds read low 1.01 | S. cerevisiae deletion strains, locus YDL192W, strain arf1, active compounds read low 1.01 | S. cerevisiae deletion strains, locus YDR101C, strain arx1, active compounds read low 1 | S. cerevisiae deletion strains, locus YDR150W, strain NUM1, active compounds read low 1.01 | S. cerevisiae deletion strains, locus YDR162C, strain NBP2, active compounds read low 1 | S. cerevisiae deletion strains, locus YDR318W, strain mcm21, active compounds read low 1.02 | S. cerevisiae deletion strains, locus YDR388W, active compounds read low 1.01 | S. cerevisiae deletion strains, locus YDR502C, strain sam2, active compounds read low 1.04 | S. cerevisiae deletion strains, locus YEL061C, strain CIN8, active compounds read low 1.01 | S. cerevisiae deletion strains, locus YER110C, active compounds read low 1.01 | S. cerevisiae deletion strains, locus YER155C, strain BEM2, active compounds read low 1.01 | S. cerevisiae deletion strains, locus YER167W, strain BCK2, active compounds read low 1 | S. cerevisiae deletion strains, locus YGL078C, strain dbp3, active compounds read low 1.01 | S. cerevisiae deletion strains, locus YGL086W, strain mad1, active compounds read low 1 | S. cerevisiae deletion strains, locus YGL248W, strain PDE1, active compounds read low 0.997 | S. cerevisiae deletion strains, locus YGR078C, strain PAC10, active compounds read low 1 | S. cerevisiae deletion strains, locus YGR135W, strain pre9, active compounds read low 1.01 | S. cerevisiae deletion strains, locus YGR229C, strain SMI1, active compounds read low 0.977 | S. cerevisiae deletion strains, locus YGR252W, strain gcn5, active compounds read low 0.994 | S. cerevisiae deletion strains, locus YHR030C, strain SLT2, active compounds read low 1.01 and 1.04 | S. cerevisiae deletion strains, locus YHR079C, strain IRE1 (second series), active compounds read low 1.01 | S. cerevisiae deletion strains, locus YHR079C, strain IRE1, active compounds read low 1.02 | S. cerevisiae deletion strains, locus YHR094C, strain hxt1, active compounds read low 1.01 | S. cerevisiae deletion strains, locus YHR129C, strain ARP1, active compounds read low 1.01 | S. cerevisiae deletion strains, locus YHR200W, strain rpn10, active compounds read low 1.02 | S. cerevisiae deletion strains, locus YIL066C, strain RNR3, active compounds read low 1 | S. cerevisiae deletion strains, locus YIL073C, strain SPO22, active compounds read low 1.03 | S. cerevisiae deletion strains, locus YIL125W, strain kgd1, active compounds read low 1 | S. cerevisiae deletion strains, locus YIR030C, strain dcg1, active compounds read low 1.01 | S. cerevisiae deletion strains, locus YJL095W, strain BCK1, active compounds read low 1.01 and 1.02 | S. cerevisiae deletion strains, locus YJL134W, strain LCB3, active compounds read low 0.997 | S. cerevisiae deletion strains, locus YJL168C, strain set2, active compounds read low 1.01 | S. cerevisiae deletion strains, locus YJL187C, strain SWE1 (second series), active compounds read low 0.999 | S. cerevisiae deletion strains, locus YJR043C, strain POL32, active compounds read low 1.01 | S. cerevisiae deletion strains, locus YJR066W, strain TOR1, active compounds read low 0.956 | S. cerevisiae deletion strains, locus YJR075W, strain HOC1, active compounds read low 1 | S. cerevisiae deletion strains, locus YKL009W, strain mrt4, active compounds read low 1.08 | S. cerevisiae deletion strains, locus YKL068W, active compounds read low 1.01 | S. cerevisiae deletion strains, locus YKL085W, strain MDH1 (second series), active compounds read low 1.03 | S. cerevisiae deletion strains, locus YKL085W, strain MDH1, active compounds read low 1.03 | S. cerevisiae deletion strains, locus YKL190W, strain CNB1, active compounds read low 1.01 | S. cerevisiae deletion strains, locus YKR001C, strain vps1, active compounds read low 1.02 | S. cerevisiae deletion strains, locus YLR039C, strain RIC1, active compounds read low 1.01 | S. cerevisiae deletion strains, locus YLR058C, strain SHM2, active compounds read low 1 | S. cerevisiae deletion strains, locus YLR102C, strain apc9, active compounds read low 1.01 | S. cerevisiae deletion strains, locus YLR113W, strain HOG1, active compounds read low 1.02 | S. cerevisiae deletion strains, locus YLR262C, strain YPT6, active compounds read low 0.988 | S. cerevisiae deletion strains, locus YLR268W, strain sec22, active compounds read low 1.02 | S. cerevisiae deletion strains, locus YLR330W, strain CHS5, active compounds read low 1 | S. cerevisiae deletion strains, locus YLR342W, strain FKS1 (second series), active compounds read low 0.983 | S. cerevisiae deletion strains, locus YLR371W, strain rom2, active compounds read low 1.01 | S. cerevisiae deletion strains, locus YLR418C, strain cdc73, active compounds read low 1.01 | S. cerevisiae deletion strains, locus YML016C, strain PPZ1, active compounds read low 1 | S. cerevisiae deletion strains, locus YML032C, strain rad52, active compounds read low 1.01 | S. cerevisiae deletion strains, locus YML124C, strain tub3, active compounds read low 1.01 | S. cerevisiae deletion strains, locus YMR078C, strain ctf18, active compounds read low 1.03 | S. cerevisiae deletion strains, locus YMR223W, strain ubp8, active compounds read low 0.996 | S. cerevisiae deletion strains, locus YMR263W, strain SAP30, active compounds read low 1.02 | S. cerevisiae deletion strains, locus YMR307W, strain GAS1, active compounds read low 0.95 | S. cerevisiae deletion strains, locus YNL067W, strain RPL9B, active compounds read low 1.01 | S. cerevisiae deletion strains, locus YNL128W, strain TEP1, active compounds read low 1.01 | S. cerevisiae deletion strains, locus YNL153C, strain GIM3, active compounds read low 1 | S. cerevisiae deletion strains, locus YNL183C, strain NPR1, active compounds read low 0.942 | S. cerevisiae deletion strains, locus YNL233W, strain BNI4, active compounds read low 1 | S. cerevisiae deletion strains, locus YNL250W, strain rad50, active compounds read low 1.01 | S. cerevisiae deletion strains, locus YNL271C, strain bni1, active compounds read low 1.01 | S. cerevisiae deletion strains, locus YNL298W, strain CLA4, active compounds read low 1.01 | S. cerevisiae deletion strains, locus YNL307C, strain MCK1, active compounds read low 1.01 | S. cerevisiae deletion strains, locus YNL322C, strain KRE1, active compounds read low 1 | S. cerevisiae deletion strains, locus YNR052C, strain pop2, active compounds read low 1.02 | S. cerevisiae deletion strains, locus YOL006C, strain TOP1, active compounds read low 1.02 | S. cerevisiae deletion strains, locus YOL012C, strain htz1 0.815 | S. cerevisiae deletion strains, locus YOL147C, strain pex11, active compounds read low 1.01 | S. cerevisiae deletion strains, locus YOR061W, strain CKA2, active compounds read low 1.01 | S. cerevisiae deletion strains, locus YOR069W, strain VPS5, active compounds read low 0.998 | S. cerevisiae deletion strains, locus YOR136W, strain idh2, active compounds read low 1.02 | S. cerevisiae deletion strains, locus YOR144C, strain elg1, active compounds read low 1.01 | S. cerevisiae deletion strains, locus YOR184W, strain ser1, active compounds read low 1.01 | S. cerevisiae deletion strains, locus YOR231W, strain MKK1, active compounds read low 1.03 | S. cerevisiae deletion strains, locus YOR316C, strain cot1, active compounds read low 1.01 | S. cerevisiae deletion strains, locus YPL055C, strain LGE1, active compounds read low 0.993 | S. cerevisiae deletion strains, locus YPL241C, strain CIN2, active compounds read low 0.997 | S. cerevisiae deletion strains, locus YPL256C, strain CLN2, active compounds read low 1.02 | S. cerevisiae deletion strains, locus YPR119W, strain clb2, active compounds read low 1.01 | S. cerevisiae deletion strains, locus YPR141C, strain kar3, active compounds read low 1.01 | S. cerevisiae deletion strains, locus YPR163C, strain tif3, active compounds read low 1.02 | S. cerevisiae deletion strains, locus YPR167C, strain met16, active compounds read low 1.01 | S. cerevisiae deletion strains, strain wtn01, active compounds read low 1.03 | S. cerevisiae strains, strain wild type, active compounds read low 0.999
